{"source": "PubChem BioAssay AID720555", "about": "(National Center for Advancing Translational Sciences (NCATS), 2013)", "note": "Results filed as inconclusive are left out. Unmarked numbers belong to inactive results. Calls of active or inactive are those of the source. Calls follow the shape of the dose curve; as a rule, active = well fitted inhibition curve with a large enough effect; inconclusive = small, poorly fitted or top-dose-only effect; inactive = no such curve, though single readings can be large or run the other way.", "data": [{"biological_target": "RecQ-like DNA helicase BLM (Homo sapiens) (UniProt P54132)", "sequence (P54132 whole entry, looked up)": "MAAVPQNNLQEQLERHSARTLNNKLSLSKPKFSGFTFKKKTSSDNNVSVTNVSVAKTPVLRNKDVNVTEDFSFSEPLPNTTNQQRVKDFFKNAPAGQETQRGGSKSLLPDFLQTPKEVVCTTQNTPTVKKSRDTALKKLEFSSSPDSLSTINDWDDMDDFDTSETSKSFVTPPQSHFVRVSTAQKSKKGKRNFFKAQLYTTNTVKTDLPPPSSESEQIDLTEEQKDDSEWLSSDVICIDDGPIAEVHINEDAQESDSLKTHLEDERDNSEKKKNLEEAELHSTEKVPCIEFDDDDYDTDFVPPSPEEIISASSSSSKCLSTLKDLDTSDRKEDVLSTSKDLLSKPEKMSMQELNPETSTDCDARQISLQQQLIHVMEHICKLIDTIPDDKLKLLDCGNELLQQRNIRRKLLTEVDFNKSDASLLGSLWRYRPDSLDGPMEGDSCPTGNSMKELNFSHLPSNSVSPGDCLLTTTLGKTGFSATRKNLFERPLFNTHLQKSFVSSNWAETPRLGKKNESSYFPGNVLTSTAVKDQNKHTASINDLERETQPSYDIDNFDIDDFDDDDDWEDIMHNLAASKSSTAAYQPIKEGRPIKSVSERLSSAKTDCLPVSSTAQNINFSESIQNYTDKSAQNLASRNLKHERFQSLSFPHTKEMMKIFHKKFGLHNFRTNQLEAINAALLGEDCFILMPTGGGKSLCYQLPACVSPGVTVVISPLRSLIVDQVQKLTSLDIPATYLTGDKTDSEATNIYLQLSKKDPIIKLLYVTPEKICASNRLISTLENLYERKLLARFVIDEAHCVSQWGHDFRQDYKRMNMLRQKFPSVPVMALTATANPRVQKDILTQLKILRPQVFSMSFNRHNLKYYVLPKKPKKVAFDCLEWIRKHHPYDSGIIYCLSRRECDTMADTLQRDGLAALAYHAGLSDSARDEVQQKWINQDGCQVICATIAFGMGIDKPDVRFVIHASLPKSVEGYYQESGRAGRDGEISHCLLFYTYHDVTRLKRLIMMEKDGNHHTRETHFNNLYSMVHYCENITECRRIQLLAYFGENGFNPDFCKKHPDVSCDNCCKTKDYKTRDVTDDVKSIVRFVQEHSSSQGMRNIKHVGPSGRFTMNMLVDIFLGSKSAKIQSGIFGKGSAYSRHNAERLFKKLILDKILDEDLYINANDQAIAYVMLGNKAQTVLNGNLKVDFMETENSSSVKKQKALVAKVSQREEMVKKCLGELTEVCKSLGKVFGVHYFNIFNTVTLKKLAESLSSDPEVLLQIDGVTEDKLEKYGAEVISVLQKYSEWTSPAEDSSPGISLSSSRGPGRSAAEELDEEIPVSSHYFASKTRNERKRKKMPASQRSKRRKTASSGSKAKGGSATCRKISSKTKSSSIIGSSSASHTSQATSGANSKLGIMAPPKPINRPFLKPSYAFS", "assay": "qHTS for Inhibitors of Bloom's syndrome helicase (BLM): Helicase DNA unwinding fluorescent orthogonal confirmatory assay for SAR", "details": "fluorescence, orthogonal confirmation; series mostly up to 55.6 µM; activity change, negative = inhibition: at the top concentration", "summary_of_the_method": "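Purified BLM unwound a fluorescently labelled DNA substrate at room temperature in pH 7.5 Tris buffer with 2mM ATP and 2mM MgCl2. Products were resolved on native 15% gels. Loss of single-stranded product band, normalised to no-inhibitor and no-enzyme controls, indicates inhibition.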", "values": [{"smiles": "O=S(=O)(Cc1ccc(Cl)c(Cl)c1)Nc1nnc(-c2ccncc2)s1", "activity change, negative = inhibition": "-0.31%"}, {"smiles": "O=C(Nc1ccc2sccc2c1)Nc1nnc(-c2ccncc2)s1", "Potency": "10 µM (active)"}, {"smiles": "O=C(Nc1ccc(Cl)c(Cl)c1)Nc1nnc(N2CCNCC2)s1", "activity change, negative = inhibition": "10.7%"}, {"smiles": "O=C(Nc1ccc(Cl)c(Cl)c1)N1CCN(c2ccncc2)CC1", "activity change, negative = inhibition": "6% [at 53.6 µM]"}, {"smiles": "N#CN/C(=N\\c1nnc(-c2ccncc2)s1)Nc1ccc(F)c(C(F)(F)F)c1", "Potency": "3.16 µM (active)"}, {"smiles": "CCOC(=O)c1cccc(NC(=O)Nc2nnc(-c3ccncc3)s2)c1", "activity change, negative = inhibition": "10.3%"}, {"smiles": "CC(C)(C)NC(=O)Nc1nnc(-c2ccncc2)s1", "activity change, negative = inhibition": "5.44%"}, {"smiles": "CC(C)(C)c1ccc(-c2nnc(NC(=O)Nc3ccc4ccccc4c3)s2)cc1", "activity change, negative = inhibition": "5.46%"}, {"smiles": "O=C(Nc1ccc(Br)cc1)Nc1nnc(-c2ccncc2)s1", "Potency": "12.6 µM (active)"}, {"smiles": "O=C(Nc1ccc2ccccc2c1)Nc1nnc(-c2ccc(F)cc2)s1", "activity change, negative = inhibition": "-1.89%"}, {"smiles": "Cc1cc(NC(=O)Nc2nnc(-c3ccncc3)s2)ccc1Br", "Potency": "12.6 µM (active)"}, {"smiles": "N#Cc1cc(NC(=O)Nc2nnc(-c3ccncc3)s2)ccc1Br", "Potency": "0.501 µM (active)"}, {"smiles": "O=C(Nc1ccc(Cl)c(Cl)c1)Nc1nnc(-c2ccncc2)o1", "activity change, negative = inhibition": "0.56%"}, {"smiles": "Cc1cc(NC(=O)Nc2nnc(-c3ccncc3)s2)ccc1-c1cn[nH]c1", "Potency": "11.2 µM (active)"}, {"smiles": "Cc1ccc(-c2nnc(NC(=O)Nc3ccc4ccccc4c3)s2)cc1", "activity change, negative = inhibition": "-1.64%"}, {"smiles": "O=C(Nc1ccc(Cl)c(Cl)c1)Nc1ncc(-c2ccncc2)s1", "activity change, negative = inhibition": "-22.2% [at 53.6 µM]"}, {"smiles": "O=C(Nc1ccc(-n2cncn2)c(F)c1)Nc1nnc(-c2ccncc2)s1", "Potency": "14.1 µM (active)"}, {"smiles": "Cc1cc(NC(=O)Nc2nnc(-c3cccnc3)s2)ccc1F", "Potency": "25.1 µM (active)"}, {"smiles": "O=C(Nc1ccc(Br)c(Br)c1)Nc1nnc(-c2cccnc2)s1", "Potency": "3.55 µM (active)"}, {"smiles": "Cc1cc(Nc2c(Nc3nnc(-c4ccncc4)s3)c(=O)c2=O)ccc1Cl", "Potency": "22.4 µM (active)"}, {"smiles": "O=C(Nc1ccc(Cl)c(Cl)c1)Nc1cccc(-c2ccncc2)n1", "Potency": "3.98 µM (active)"}, {"smiles": "N/C(=N\\c1nnc(-c2ccncc2)s1)Nc1ccc(F)c(C(F)(F)F)c1", "Potency": "35.5 µM (active)"}, {"smiles": "Cc1cc(NC(=O)Nc2nnc(C3CCCCC3)s2)ccc1F", "activity change, negative = inhibition": "2.36%"}, {"smiles": "COc1ccccc1CNC(=O)Nc1nnc(-c2ccncc2)s1", "activity change, negative = inhibition": "0.3%"}, {"smiles": "O=C(Nc1ccc(-c2cn[nH]c2)c(C(F)(F)F)c1)Nc1nnc(-c2ccncc2)s1", "Potency": "15.8 µM (active)"}, {"smiles": "O=C(Nc1ccc(Br)c(Br)c1)Nc1cccc(-c2ccncc2)n1", "Potency": "0.891 µM (active)"}, {"smiles": "N#Cc1cc(NC(=O)Nc2nnc(-c3ccncc3)s2)ccc1-c1ccc[nH]1", "Potency": "3.55 µM (active)"}, {"smiles": "O=C(Nc1ccc2ccccc2c1)Nc1cccc(-c2ccncc2)n1", "Potency": "8.91 µM (active)"}, {"smiles": "O=C(Nc1cccc(C(F)(F)F)c1)Nc1nnc(-c2ccncc2)s1", "Potency": "14.1 µM (active)"}, {"smiles": "O=C(Nc1ccc(F)c(F)c1)Nc1nnc(-c2ccncc2)s1", "Potency": "8.91 µM (active)"}, {"smiles": "O=C(Nc1ccc2ccccc2c1)Nc1nnc(-c2ccccc2Cl)s1", "activity change, negative = inhibition": "-10.2%"}, {"smiles": "O=C(Nc1ccc(Cl)c(C(F)(F)F)c1)Nc1nnc(-c2cccnc2)s1", "Potency": "3.16 µM (active)"}, {"smiles": "O=C(Nc1ccc(Cl)c([N+](=O)[O-])c1)Nc1cccc(-c2ccncc2)n1", "Potency": "2.82 µM (active)"}, {"smiles": "O=C(Nc1ccc(Cl)c(Cl)c1)Nc1ccc(-c2ccncc2)s1", "activity change, negative = inhibition": "5.54% [at 53.6 µM]"}, {"smiles": "O=C(Nc1ccc2ccccc2c1)Nc1nnc(-c2ccncc2)s1", "Potency": "10 µM (active)"}]}]}
